Records with an inconclusive call do not appear. Values without a mark were called inactive. Activity calls are given as the source filed them. Calls follow the shape of the dose curve; as a rule, active = well fitted inhibition curve with a large enough effect; inconclusive = small, poorly fitted or top-dose-only effect; inactive = flat fitted curve, though single readings scatter. Where a SMILES comes first, the peptide text is derived from it.
Biological target: Glutathione peroxidase 1 (Homo sapiens) (UniProt P07203)
Sequence (P07203 whole entry, looked up): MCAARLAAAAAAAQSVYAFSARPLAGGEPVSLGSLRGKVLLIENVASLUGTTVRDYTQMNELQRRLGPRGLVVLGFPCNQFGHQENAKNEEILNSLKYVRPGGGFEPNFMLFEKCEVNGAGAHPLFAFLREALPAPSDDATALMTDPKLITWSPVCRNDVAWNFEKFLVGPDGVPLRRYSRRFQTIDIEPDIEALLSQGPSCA
Test: Primary qHTS Assay for Inhibitors of Recombinant Selenoprotein Glutathione Peroxidase 1 (GPX1) (AID 1845191); also: nearly all actives have a fitted effect of over 65% in size
Conditions: recombinant GPX1, GR-coupled NADPH fluorescence, 15 min; series mostly up to 27.7 µM; activity, negative = inhibition: at the top concentration
Method in brief: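 NADPH consumption tracked by fluorescence at 340/450 nm between t=0 and t=15 min, room temperature. Final mix: 10 nM GPX1, 100 nM glutathione reductase, 1 mM GSH, 0.5 mM NADPH, 0.5 mM cumene hydroperoxide, 0.01% BSA; 30 min compound–enzyme preincubation.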
% is scaled to controls: 0 for no effect and ±100 for the full control effect.

Compound | activity, negative = inhibition | outcome
C=C(C(=O)O)[C@@H]1CC[C@@]2(C)CCC[C@@](C)(O)[C@@H]2C1 | -13.7% [at 48.8 µM] | –
OC[C@H]1O[C@@H](Oc2cc(O)cc(-c3cc4ccc(O[C@@H]5O[C@H](CO)[C@@H](O)[C@H](O)[C@H]5O)cc4o3)c2)[C@H](O)[C@@H](O)[C@@H]1O | – | inactive
COc1ccnc(CCc2nc3ncccc3[nH]2)c1 | – | inactive [at 48.8 µM]
Cc1oc2nc3c(c(NC(=O)CN4CCCC4=O)c2c1C)CCCC3 | 3.09% [at 48.8 µM] | –
C/C=C/C1OC2=C(C(=O)OC2(C)O)C(O)C1O (centres undefined) | -5.04% [at 48.8 µM] | –
O=C(Nc1ccn(Cc2c(F)cccc2C(F)(F)F)n1)c1c(F)cccc1F | – | inactive [at 15.3 µM]
COc1ccc(C(=O)NCc2cc(C(C)C)no2)cc1OC1CCN(C)CC1 | – | inactive [at 48.8 µM]
C=C1CC[C@H]2[C@@](C)(CCC(O)[C@@]2(C)CO)[C@@H]1/C=C/C(=C\C(=O)O)C(=O)O (some centres undefined) | -4.91% | –
NC(=O)[C@H](Cc1ccccc1)NC(=O)[C@H](CCCN=C(N)N)NC(=O)C12CC3CC(CC(C3)C1)C2 | – | inactive [at 9.52 µM]
COc1cc(C(C)=O)ccc1O[C@@H]1O[C@H](CO)[C@@H](O)[C@H](O)[C@H]1O | -5.02% | –
CCCC(=O)Nc1cccc(NC(=O)c2ccccc2Br)c1 | 2.73% [at 48.8 µM] | –
Cc1occc(=O)c1O[C@@H]1O[C@H](COC(=O)CC(C)(O)CC(=O)O)[C@@H](O)[C@H](O)[C@H]1O (some centres undefined) | – | inactive
Cc1cc(Cn2cnc3c2CC(C(=O)O)N(C(=O)C(c2ccccc2)c2ccccc2)C3)ccc1N(C)C (centres undefined) | -11.2% [at 48.8 µM] | –
CSCC[C@H](NC(=O)[C@H](CO)NC(=O)[C@H](CCC(=O)O)NC(C)=O)C(=O)N[C@H](C=O)CC(=O)O (Ac-ESMD-aldehyde) | -6.54% [at 9.52 µM] | –
